30 molecules from PubChem BioAssay (NCI) can be followed below.

The panel holds about 83,000 compounds, 20% with a hit somewhere; the sample as a whole holds those more often.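 The test compound was applied at a single concentration to cells in 96-well plates for 48 hours, and percent growth was recorded.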 Calls of active or inactive are those of the source. Rule for the calls: active = growth percent below 10; inactive = the rest.

The first assay concerns MOLT-4 leukemia. In words: NCI-60 one-dose screen, 48 h (100 = growth as untreated, 0 = no growth, -100 = all killed). The settings on record: 10 µM.
Take `COc1ccc(C2c3sc4ccc(C)cc4c3Oc3nc(N)nc(N)c32)cc1` (stereo not given): the growth is 89.9% (inactive).
Take `Cc1cc(N=C2NC(=O)S/C2=C\c2ccc(F)cc2)n[nH]1`: the growth was 10.5% (inactive).
As for `Cn1cc(-c2nnc(N)nc2-c2c[nH]c3ccccc23)c2cc(Br)cnc21`, the growth was 2.48% (active).
On the same count and under the same terms, the same measure for `O=C(CC(=O)Nc1ccc(Oc2ncnc3scc(Nc4n[nH]c(=S)s4)c23)cc1)Nc1ccc(Cl)cc1`: 60.2% (inactive); for `O=C1NC2C=CC=CC2/C1=C1/SC(=S)N(C2CC(=O)N(c3ccc(Br)cc3)C2=O)C1=O` (stereo not given): 70.5% (inactive).
Same read-out and setting: the same measure for `CC1(C)CC(=O)C2=C(C1)N(Cc1ccc(C(=O)O)cc1)C1=C(C(=O)CC(C)(C)C1)C2c1ccc(Cl)cc1`: 92.9% (inactive); for `Cc1ccc2c(c1)C(=O)/C(=C/c1ccc([N+](=O)[O-])cc1)S2`: 107% (inactive); for `O=C(Nc1ccc(OCc2ccc(Cl)cc2)cc1)Nc1ccc(Cl)c(C(F)(F)F)c1`: 9.92% (active).
Same read-out and setting: the same measure for `Cn1cc(-c2nc(N)nnc2-c2c[nH]c3ccccc23)c2cc(Br)cnc21`: 13.8% (inactive); for `O=C(CSc1nc2ccccc2c(=O)n1-c1ccc(Cl)cc1)Nc1ccc(-c2nc3ccccc3[nH]2)cc1`: -7.88% (active); for `Cc1ccc2c(c1)C(=O)/C(=C/c1c[nH]c3ccccc13)S2`: 32% (inactive).
For the molecule `COc1cccc(O)c1/C=C1\SCc2cc3c(OC)cccc3[o+]c21`, the growth is 112% (inactive).
Regarding `COc1cc(C2CC(c3ccc(Oc4ccc(Cl)cc4)cc3)=NN2c2nc(-c3ccc(Cl)cc3)c(C#N)c(N3CCOCC3)n2)cc(OC)c1OC` (stereo not given), the growth was 105% (inactive).
On the same count and under the same terms, the figure for `O=C(Nc1ccc(OCC(=O)c2ccc(Cl)cc2)cc1)Nc1ccc(Cl)c(C(F)(F)F)c1` is 45.3% (inactive).
With `Cc1ccc2sc3c(c2c1)Oc1nc[nH]c(=O)c1C3c1cccc(F)c1` (stereo not given), the growth is 97% (inactive).
Same read-out and setting: the same measure for `Cc1cc(N=C2NC(=O)/C(=C/c3cc(C(C)(C)C)c(O)c(C(C)(C)C)c3)S2)n[nH]1`: 11% (inactive); for `COc1ccc(C2c3sc4ccc(C)cc4c3Oc3nc[nH]c(=O)c32)cc1` (stereo not given): 77.9% (inactive); for `COc1cccc(C(=O)CSc2nc(-c3ccc(OCc4ccccc4)c(OC)c3)c(C#N)c(=O)[nH]2)c1`: 102% (inactive).
Same read-out and setting: the same measure for `Cc1ccc(COc2ccc(NC(=O)Nc3ccc(Cl)c(C(F)(F)F)c3)cc2)cc1`: 73.5% (inactive).
With `O=C(O)CCN1C(=O)/C(=C/C=C/c2ccc([N+](=O)[O-])o2)SC1=S`, the growth was -20.4% (active).
`CC(C)(C)c1cc(/C=C2\S/C(=N/c3ncn[nH]3)NC2=O)cc(C(C)(C)C)c1O`: the growth was 13.8% (inactive).
Still for that read-out and setting: the figure for `Cn1cc(/C=C(/SS/C(=C/c2cn(C)c3cccc(C(=O)O)c23)C(=O)O)C(=O)O)c2c(C(=O)O)cccc21` is 111% (inactive).
Turning to `COc1ccc(C(=O)COc2ccc(NC(=O)Nc3ccccc3)cc2)cc1`, the growth is 73.9% (inactive).
Take `CCn1c(SCC(=O)Nc2ccc(-c3nc4ccccc4[nH]3)cc2)nc2ccccc2c1=O`: the growth was 3.3% (active).
On to `O=C(Nc1ccc(OCc2ccc(F)cc2)cc1)Nc1ccc(Cl)c(C(F)(F)F)c1`, for which the growth is 6.64% (active).
`O=C(CC(=O)Nc1ccc(Oc2ncnc3scc(Nc4n[nH]c(=S)s4)c23)cc1)Nc1ccc(Br)cc1`: the growth is 85.3% (inactive).
As for `COc1ccc(C(=O)COc2ccc(NC(=O)Nc3ccc(Cl)c(C(F)(F)F)c3)cc2)cc1`, the growth was 15.6% (inactive).
Same read-out and setting: the figure for `O=C(Nc1ccc(Oc2ncnc3scc(Nc4n[nH]c(=S)s4)c23)cc1)C1(C(=O)Nc2cccc(C(F)(F)F)c2)CC1` is 106% (inactive); for `O=C1NC(=S)S/C1=C\c1cn(-c2ccccc2)nc1-c1ccc([N+](=O)[O-])cc1` it is 17% (inactive); for `O=C(CSc1nc2ccccc2c(=O)n1-c1ccc(Cl)cc1)Nc1ccc(-c2nc3ccc([N+](=O)[O-])cc3[nH]2)cc1` it is 39.5% (inactive).

In another assay the test system is SR leukemia. Described as above. The settings on record: 10 µM.
Take `COc1ccc(C2c3sc4ccc(C)cc4c3Oc3nc(N)nc(N)c32)cc1` (stereo not given): the growth is 51.2% (inactive).
In the case of `Cc1cc(N=C2NC(=O)S/C2=C\c2ccc(F)cc2)n[nH]1`, the growth was 8.59% (active).
Turning to `Cn1cc(-c2nnc(N)nc2-c2c[nH]c3ccccc23)c2cc(Br)cnc21`, the growth was 8.61% (active).
On the same count and under the same terms, the figure for `O=C(CC(=O)Nc1ccc(Oc2ncnc3scc(Nc4n[nH]c(=S)s4)c23)cc1)Nc1ccc(Cl)cc1` is 62.2% (inactive); for `O=C1NC2C=CC=CC2/C1=C1/SC(=S)N(C2CC(=O)N(c3ccc(Br)cc3)C2=O)C1=O` (stereo not given) it is 67.9% (inactive); for `CC1(C)CC(=O)C2=C(C1)N(Cc1ccc(C(=O)O)cc1)C1=C(C(=O)CC(C)(C)C1)C2c1ccc(Cl)cc1` it is 99.6% (inactive).
For `Cc1ccc2c(c1)C(=O)/C(=C/c1ccc([N+](=O)[O-])cc1)S2`, the growth is 100% (inactive).
The same measure, in the same setting: the figure for `O=C(Nc1ccc(OCc2ccc(Cl)cc2)cc1)Nc1ccc(Cl)c(C(F)(F)F)c1` is 2.46% (active); for `Cn1cc(-c2nc(N)nnc2-c2c[nH]c3ccccc23)c2cc(Br)cnc21` it is 8.01% (active).
On to `O=C(CSc1nc2ccccc2c(=O)n1-c1ccc(Cl)cc1)Nc1ccc(-c2nc3ccccc3[nH]2)cc1`, for which the growth was -15.2% (active).
On the same count and under the same terms, the figure for `Cc1ccc2c(c1)C(=O)/C(=C/c1c[nH]c3ccccc13)S2` is 27.1% (inactive).
Consider `COc1cccc(O)c1/C=C1\SCc2cc3c(OC)cccc3[o+]c21`, for which the growth was 98% (inactive).
The same measure, in the same setting: the figure for `COc1cc(C2CC(c3ccc(Oc4ccc(Cl)cc4)cc3)=NN2c2nc(-c3ccc(Cl)cc3)c(C#N)c(N3CCOCC3)n2)cc(OC)c1OC` (stereo not given) is 88.5% (inactive); for `O=C(Nc1ccc(OCC(=O)c2ccc(Cl)cc2)cc1)Nc1ccc(Cl)c(C(F)(F)F)c1` it is 39.5% (inactive).
Regarding `Cc1ccc2sc3c(c2c1)Oc1nc[nH]c(=O)c1C3c1cccc(F)c1` (stereo not given), the growth was 96.3% (inactive).
For the molecule `Cc1cc(N=C2NC(=O)/C(=C/c3cc(C(C)(C)C)c(O)c(C(C)(C)C)c3)S2)n[nH]1`, the growth is 12.2% (inactive).
As to `COc1ccc(C2c3sc4ccc(C)cc4c3Oc3nc[nH]c(=O)c32)cc1` (stereo not given), the growth was 39.4% (inactive).
The same measure, in the same setting: the figure for `COc1cccc(C(=O)CSc2nc(-c3ccc(OCc4ccccc4)c(OC)c3)c(C#N)c(=O)[nH]2)c1` is 93.9% (inactive); for `Cc1ccc(COc2ccc(NC(=O)Nc3ccc(Cl)c(C(F)(F)F)c3)cc2)cc1` it is 55% (inactive); for `O=C(O)CCN1C(=O)/C(=C/C=C/c2ccc([N+](=O)[O-])o2)SC1=S` it is 0.111% (active).
The same measure, in the same setting: the same measure for `CC(C)(C)c1cc(/C=C2\S/C(=N/c3ncn[nH]3)NC2=O)cc(C(C)(C)C)c1O`: 6.04% (active); for `Cn1cc(/C=C(/SS/C(=C/c2cn(C)c3cccc(C(=O)O)c23)C(=O)O)C(=O)O)c2c(C(=O)O)cccc21`: 98.7% (inactive); for `COc1ccc(C(=O)COc2ccc(NC(=O)Nc3ccccc3)cc2)cc1`: 80.6% (inactive).
For the molecule `CCn1c(SCC(=O)Nc2ccc(-c3nc4ccccc4[nH]3)cc2)nc2ccccc2c1=O`, the growth is -15.2% (active).
On the same count and under the same terms, the same measure for `O=C(Nc1ccc(OCc2ccc(F)cc2)cc1)Nc1ccc(Cl)c(C(F)(F)F)c1`: -7.46% (active).
The same measure, in the same setting: the same measure for `O=C(CC(=O)Nc1ccc(Oc2ncnc3scc(Nc4n[nH]c(=S)s4)c23)cc1)Nc1ccc(Br)cc1`: 87% (inactive); for `COc1ccc(C(=O)COc2ccc(NC(=O)Nc3ccc(Cl)c(C(F)(F)F)c3)cc2)cc1`: 7.72% (active).
Same read-out and setting: the figure for `O=C(Nc1ccc(Oc2ncnc3scc(Nc4n[nH]c(=S)s4)c23)cc1)C1(C(=O)Nc2cccc(C(F)(F)F)c2)CC1` is 85% (inactive).
As to `O=C1NC(=S)S/C1=C\c1cn(-c2ccccc2)nc1-c1ccc([N+](=O)[O-])cc1`, the growth is 24.5% (inactive).
The same measure, in the same setting: the figure for `O=C(CSc1nc2ccccc2c(=O)n1-c1ccc(Cl)cc1)Nc1ccc(-c2nc3ccc([N+](=O)[O-])cc3[nH]2)cc1` is 38.2% (inactive).
